C diff HTS: blocks growth of Clostridium difficile. Clostridium difficile clinical isolate growth, OD600, 24 h; hits give low values. growth activity, negative = inhibition, % at 16 µg/mL (by protocol). actives 0.25% (n = 86,000);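 active means mean growth activity at or below -80% and every replicate also at or below -80%; inconclusive means mean at or below -80% but some replicate above -80%; inactive means mean growth activity above -80%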
T cruzi growth-1: T. cruzi proliferation inhibition | AID 624255 | inhibition, % at 8.34 µM | actives 5.9% (n = 77,000) | T. cruzi beta-gal in NIH3T3, GalScreen luminescence, 90 h;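 active means mean inhibition above about 93%, with at least 55% of replicates each passing it, limit read from the data, passing the limit was not always enough; inconclusive means only one of those two conditions holds; inactive means neither condition holds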
T cruzi growth-2: Trypanosoma cruzi proliferation inhibition. actives 72% (n = 5,600). T. cruzi beta-gal in NIH3T3, GalScreen luminescence, 90 h. shares compounds with T cruzi growth-1. inhibition, % at 8.35 µM;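 active means mean replicate inhibition above about 95% and at least 55% of replicates individually reaching it, limit read from the data; inconclusive means only one of the two criteria is met; inactive means neither criterion is met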
T cruzi growth-3: Trypanosoma cruzi proliferation inhibition | T. cruzi beta-gal in NIH3T3, GalScreen luminescence, 90 h | actives 21% (n = 5,600) | shares compounds with T cruzi growth-1 | AID 651740 | inhibition, % at 2.09 µM;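 active means mean inhibition above about 95%, with at least 55% of replicates also reaching it, limit read from the data; inconclusive means meets just one of the two conditions; inactive means meets neither condition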
NIH3T3 tox: NIH/3T3 (mouse) viability loss | NIH/3T3 viability, CellTiter-Glo ATP luminescence, 90 h | cytotoxicity (signal decrease), % at 8.35 µM | actives 14% (n = 5,600) | shares compounds with T cruzi growth-1 | AID 651742;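 active means mean signal decrease across replicates above about 35% based on untreated-well scatter, with enough replicates individually passing, limit read from the data; inconclusive means no rule stated though some were filed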
3T3 cytotox 2: kills mouse NIH/3T3 fibroblasts. shares compounds with T cruzi growth-1. inhibition, % at 24.9 µM. actives 56% (n = 5,600). NIH/3T3 viability, CellTiter-Glo ATP luminescence, 90 h;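 active means mean loss of cell viability signal at or above a set limit, and enough replicates individually reaching it; inconclusive means meets only the mean limit or only the replicate share; inactive means meets neither condition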
Hits are given with their value; n = inactive; u = inconclusive; x = no result shown. Only a selection was taken, and hits are over-represented in it overall.

SMILES | C diff HTS | T cruzi growth-1 | T cruzi growth-2 | T cruzi growth-3 | NIH3T3 tox | 3T3 cytotox 2
CCC(=O)N1CCCCN2[C@H](CO)[C@H](c3ccc(-c4ccc(F)cc4)cc3)[C@H]2C1 | n | n | x | x | x | x
O=C(C[C@@H]1C[C@H]2c3cc(NC(=O)Nc4ccc(F)cc4)ccc3O[C@H]2[C@H](CO)O1)NCC(F)(F)F | n | n | x | x | x | x
C[C@H](CO)N1C[C@H](C)[C@H](CN(C)Cc2cccc(F)c2)Oc2cc(-c3ccc(F)cc3)ccc2S1(=O)=O | n | n | x | x | x | x
C[C@@H]1CN([C@H](C)CO)C(=O)CCCn2cc(nn2)CO[C@@H]1CN(C)C(=O)c1ccc(N2CCN(C)CC2)cc1 | n | 120.0 | n | n | n | n
CC(=O)N(C)C[C@@H]1Oc2ncc(-c3ccc(C(=O)N(C)C)cc3)cc2C(=O)N([C@H](C)CO)C[C@@H]1C | n | n | x | x | x | x
O=C(NCC[C@H]1CC[C@@H](NS(=O)(=O)Cc2ccccc2)[C@H](CO)O1)C1CC1 | n | x | x | x | x | x
CN(C[C@@H]1N[C@@H](CO)[C@@H]1c1ccc(C2=CCCC2)cc1)S(C)(=O)=O | n | n | x | x | x | x
CCCN(C)C[C@@H]1Oc2cc(C#Cc3cccc(OC)c3)ccc2S(=O)(=O)N([C@H](C)CO)C[C@@H]1C | n | x | x | x | x | x
CC(C)NC[C@H]1[C@@H](c2ccc(C3=CCCCC3)cc2)[C@@H](CO)N1C(=O)NC(C)C | n | u | 101.7 | n | 38.8 | 103.7
CCCN(C)C[C@@H]1OCCCC[C@H](C)Oc2ccc(NC(=O)Nc3ccc(C(F)(F)F)cc3)cc2C(=O)N([C@@H](C)CO)C[C@@H]1C | -105 | n | x | x | x | x
C[C@H]1CN([C@@H](C)CO)S(=O)(=O)c2ccc(-c3ccccc3)cc2O[C@@H]1CN(C)Cc1ccccn1 | n | n | x | x | x | x
COc1ccc(-c2cnc3c(c2)C(=O)N([C@H](C)CO)C[C@H](C)[C@H](CN(C)C(=O)NC2CCCCC2)O3)cc1 | n | n | x | x | x | x
COCC#Cc1cnc2c(c1)C(=O)N([C@@H](C)CO)C[C@@H](C)[C@@H](CN(C)Cc1ccccc1F)O2 | n | n | x | x | x | x
C[C@H](CO)N1C[C@H](C)[C@@H](CN(C)CC2CCCC2)Oc2cc(C3=CCCCC3)ccc2S1(=O)=O | n | 106 | 97 | n | n | 103
CN(C)CCCNC(=O)C[C@H]1CC[C@@H]2[C@@H](COc3ccc(NS(C)(=O)=O)cc3C(=O)N2C)O1 | n | n | x | x | x | x
O=C(CN1CCOCC1)N1CCCCN2[C@@H](CO)[C@@H](c3ccc(-c4ccccc4)cc3)[C@@H]2C1 | n | 91.2 | n | n | n | n
O=C(N[C@H]1C=C[C@@H](CC(=O)N2CCCCC2)O[C@H]1CO)c1ccc2c(c1)OCO2 | x | n | x | x | x | x
CCCN1[C@@H]2c3ccc(-c4ccc(OC)cc4)c(=O)n3C[C@@H]2[C@@H](CO)[C@@H]1C(=O)N(C)C | n | n | x | x | x | x
Cc1ccc(-c2ccc3c(c2)O[C@@H](CN(C)Cc2ccccn2)[C@H](C)CN([C@@H](C)CO)S3(=O)=O)cc1 | n | 119 | 98 | n | 64 | 103
C[C@H]1CN([C@@H](C)CO)S(=O)(=O)c2ccc(Br)cc2O[C@@H]1CN(C)C(=O)C1CCCCC1 | n | 103 | n | n | n | 42
O=C(c1ccccc1)N1CC(=O)N2[C@H](CO)[C@H](c3ccc(C#CC4CC4)cc3)[C@@H]2C1 | n | x | x | x | x | x
C[C@H]1CN([C@@H](C)CO)C(=O)Cc2cc(NC(=O)C3CCCCC3)ccc2O[C@H]1CN(C)Cc1ccc2c(c1)OCO2 | n | n | x | x | x | x
C[C@H](CO)N1C[C@H](C)[C@H](CN(C)Cc2cccc(F)c2)Oc2ncc(C#CCc3ccccc3)cc2C1=O | x | n | x | x | x | x
CC(C)CC#Cc1ccc2c(c1)O[C@H](CN(C)C(=O)Cc1ccncc1)[C@H](C)CN([C@@H](C)CO)S2(=O)=O | n | 100.6 | 101.2 | n | n | n
C[C@@H]1CN([C@@H](C)CO)C(=O)c2cc(NC(=O)Nc3ccccc3)ccc2O[C@H]1CN(C)C(=O)Nc1ccc2c(c1)OCO2 | x | n | x | x | x | x
SMILES | C diff HTS | T cruzi growth-1 | T cruzi growth-2 | T cruzi growth-3 | NIH3T3 tox | 3T3 cytotox 2
Cc1cccc(S(=O)(=O)N2CC[C@H]3[C@@H](CO)N(C)c4ccc(-c5ccc(C#N)cc5)cc4[C@H]32)c1 | n | n | x | x | x | x
COc1ccc(S(=O)(=O)Nc2ccc3c(c2)C(=O)N([C@H](C)CO)C[C@H](C)[C@H](CN(C)Cc2ccc(Oc4ccccc4)cc2)O3)cc1 | n | n | x | x | x | x
C[C@@H]1CN([C@@H](C)CO)C(=O)c2cc(NC(=O)NC3CCCCC3)ccc2O[C@@H](C)CCCCO[C@H]1CN(C)C(=O)NC1CCCCC1 | n | n | x | x | x | x
OC[C@H]1Nc2ccc(C#Cc3ccc(F)cc3)cc2[C@H]2[C@@H]1CCN2Cc1nccs1 | n | 103.5 | 107.4 | 101.6 | n | 105.8
C[C@@H]1CCCCO[C@@H](CN(C)Cc2ccccc2)[C@H](C)CN([C@@H](C)CO)C(=O)c2cc(NC(=O)c3ccncc3)ccc2O1 | n | n | x | x | x | x
C[C@@H]1CN([C@@H](C)CO)C(=O)c2cc(NC(=O)NC3CCCCC3)ccc2O[C@H]1CN(C)Cc1ccc(-c2ccccc2)cc1 | n | 108 | 102 | n | 38 | 43
O=C(C[C@@H]1CC[C@@H]2[C@H](COC[C@H](O)CN2S(=O)(=O)c2ccc(F)cc2)O1)NCC1CCCCC1 | n | u | n | n | n | n
CN(C)CC#Cc1ccc([C@H]2[C@H]3CN(C(=O)Nc4ccc(F)cc4)CCCCN3[C@H]2CO)cc1 | n | n | x | x | x | x
O=C(C[C@H]1C[C@@H]2c3cc(NC(=O)NC4CCCC4)ccc3O[C@@H]2[C@@H](CO)O1)NCc1ccc(Cl)cc1 | n | u | 103.2 | n | n | n
O=S(=O)(c1cccs1)N1CCCCN2[C@@H](CO)[C@H](c3ccc(Br)cc3)[C@@H]2C1 | n | 103 | 105 | n | n | n
O=C(C[C@@H]1C[C@H]2c3cc(NC(=O)Cc4ccncc4)ccc3O[C@H]2[C@@H](CO)O1)NCc1cccnc1 | n | n | x | x | x | x
C[C@@H](NC(=O)C[C@H]1C[C@H]2c3cc(NC(=O)C4CCOCC4)ccc3O[C@H]2[C@H](CO)O1)c1ccccc1 | x | n | x | x | x | x
Cc1ccc(S(=O)(=O)Nc2ccc3c(c2)C(=O)N([C@@H](C)CO)C[C@H](C)[C@@H](CN(C)S(=O)(=O)c2ccc(C)cc2)OCCCC[C@@H](C)O3)cc1 | x | 102 | 105 | n | n | n
C[C@H]1CN([C@@H](C)CO)S(=O)(=O)c2ccc(C3=CCCC3)cc2O[C@@H]1CN(C)S(C)(=O)=O | x | n | x | x | x | x

Screening data deposited in PubChem by Broad Institute.
